Shown are actives, neighbours in structure and some others; about 5.2% of the full set was active somewhere.
APOBEC3A inh: blocks human APOBEC3A ssDNA deamination | P31941 | inhibition, % at 20 µM | 330,000 tested, 0.41% active | recombinant A3A, FAM/TAMRA ssDNA deamination fluorescence;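 active = at least 40% inhibition at 20 µM here, with at most 30% in a related deaminase screen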
Target sequence (P31941 whole entry, looked up): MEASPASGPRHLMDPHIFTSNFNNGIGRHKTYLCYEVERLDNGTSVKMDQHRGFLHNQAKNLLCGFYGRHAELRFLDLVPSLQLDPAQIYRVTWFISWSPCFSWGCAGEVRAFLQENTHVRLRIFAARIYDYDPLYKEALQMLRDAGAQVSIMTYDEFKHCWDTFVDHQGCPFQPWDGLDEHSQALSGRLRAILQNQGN
CendR NRP1 mod: modulators of CendR peptide binding to human neuropilin-1 | inhibition, % at 25 µM | FAM-RPARPAR peptide binding to NRP-1, fluorescence polarization | O14786 | 360,000 tested, 0.85% active;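 active = inhibition or corrected inhibition above about 18%, plus a signal ratio from 0.5 to 1.5, limit read from the data, passing the limit was not always enough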
Yeast superoxide: caloric restriction mimetics inhibiting age-related superoxide in yeast | superoxide response (% of plate mean), % at 10 µM | S. cerevisiae aged cells, superoxide DHE fluorescence; active compounds read low | 330,000 tested, 0.18% active;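 active = superoxide response under a set limit, about three screen SD below normal, cut at about 65% in these data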;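 note: yeast aged for seven days with compound at 30 °C before DHE staining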
ALR H2O2 inh: inhibitors of human sulfhydryl oxidase ALR | P55789 | purified ALR, DTT oxidation, H2O2 HRP-luminol luminescence | inhibition, % (no concentration beside the values) | 290,000 tested, 3.8% active;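 active = mean replicate inhibition above about 79%, with every replicate also reaching it, limit read from the data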
Target sequence (P55789 whole entry, looked up): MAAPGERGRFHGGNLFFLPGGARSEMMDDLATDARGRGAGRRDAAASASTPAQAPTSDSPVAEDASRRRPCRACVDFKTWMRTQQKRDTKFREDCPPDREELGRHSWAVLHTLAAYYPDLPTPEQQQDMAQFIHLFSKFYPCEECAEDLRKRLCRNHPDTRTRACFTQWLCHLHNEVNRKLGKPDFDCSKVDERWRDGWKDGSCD
A3G deaminase: inhibitors of human APOBEC3G DNA deaminase. inhibition, % at 20 µM. recombinant A3G, ssDNA deamination FAM/TAMRA fluorescence. Q9HC16. 330,000 tested, 0.28% active;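 active = inhibition of at least 40% at 20 µM, with no more than 30% in the related APOBEC3A deaminase screen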
PfM18AAP inh: blocks P. falciparum M18 aspartyl aminopeptidase. 290,000 tested, 1.2% active. inhibition, % at 7.35 µM. recombinant PfM18AAP, H-Glu-NHMec fluorogenic cleavage;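 active = inhibition above the campaign mean inhibition over all tested compounds plus 3 SD, cut at about 28% in these data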
APOBEC3G confirm: APOBEC3G (human) deaminase inhibition, confirmed | shares compounds with A3G deaminase | recombinant A3G ssDNA deaminase, UDG/FAM-TAMRA fluorescence | inhibition, % at 20 µM | 890 tested, 72% active;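 active = inhibition reaching a set limit in any replicate at 20 µM, the limit being 80% of the first screen's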
UDG ctr A3G: inhibits E. coli UDG, flagging false APOBEC3G inhibitors; shares compounds with A3G deaminase; UDG counterscreen, FAM/TAMRA oligo fluorescence; inhibition, % at 20 µM; 710 tested, under 10 active; AID 504715;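 active = compounds giving 40% or more inhibition at 20 µM in any one of the three replicates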;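 note: inhibitors lower the FAM signal released by uracil excision and alkaline cleavage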
Target sequence (P12295 whole entry, looked up): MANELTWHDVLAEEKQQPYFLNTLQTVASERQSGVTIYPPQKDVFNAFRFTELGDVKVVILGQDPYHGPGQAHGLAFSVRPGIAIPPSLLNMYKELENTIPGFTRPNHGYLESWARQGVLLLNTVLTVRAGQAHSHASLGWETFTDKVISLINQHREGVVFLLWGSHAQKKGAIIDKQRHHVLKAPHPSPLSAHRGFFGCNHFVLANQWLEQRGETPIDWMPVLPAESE
Large screens that a line does not name were inactive (follow-up assays come after a bar, where shown).

C=CCNc1nc(C(=O)OCC(=O)c2ccc(C)c([N+](=O)[O-])c2)cs1	none
COC(=O)CNC(=O)COC(=O)c1cc(SC)ccc1Cl	none
O=[N+]([O-])c1ccc(Cl)c(/C=N/n2c(-c3ccncc3)n[nH]c2=S)c1	A3G deaminase 48.0 | APOBEC3G confirm 57.2 | UDG ctr A3G inactive
O=C(N/N=C/c1cccnc1)c1cccc(S(=O)(=O)N2CCCC2)c1	none
Cc1ccc(NC2=CC(=O)CC(C)(C)C2)cc1Cl	none
CCN(CC)CCNS(=O)(=O)c1ccc2c3c(cccc13)C(=O)N2	none
CC(=O)Nc1ccc(Nc2nc(C)c([N+](=O)[O-])c(N(C)c3ccccc3)n2)cc1	none
C=CCN1C(=O)/C(=C2/Sc3ccc(OC)cc3N2C)SC1=NCc1ccccc1	none
O=C(Nc1ccc(Cl)c(Cl)c1)c1ccccc1	none (no result: PfM18AAP inh)
CC(C)Cn1c(-c2ccco2)n[nH]c1=S	A3G deaminase 46.3 | APOBEC3G confirm inactive
CCOC(=O)c1[nH]cc(-c2ccccc2)c1N1CCOCC1	A3G deaminase 62.3 | APOBEC3G confirm 41.3 | UDG ctr A3G inactive
Cc1ccc(-n2c(-c3ccncc3)n[nH]c2=S)cc1	none
COc1ccc(C(=O)CCN2CCCCCC2)cc1	none
O=[N+]([O-])c1cccnc1S(=O)(=O)c1ccccc1	none
O=c1c2c3c(sc2n2c(=S)[nH]nc2n1-c1ccccc1)CCC3	A3G deaminase 53.1 | APOBEC3G confirm 83.9 | UDG ctr A3G inactive
CC(=O)N(C1=C(Cl)C(=O)c2ccccc2C1=O)C1CCCCC1	A3G deaminase 83.3 | APOBEC3G confirm 91.8 | UDG ctr A3G inactive
CCN(CC)S(=O)(=O)c1cccc(-c2n[nH]c(=S)n2CC(C)C)c1	none
Cn1cccc1/C=N/n1c(-c2ccccc2)n[nH]c1=S	A3G deaminase 43.2 | APOBEC3G confirm 80.9 | UDG ctr A3G inactive
CCc1ccc(-n2c(C)n[nH]c2=S)cc1	A3G deaminase 56.4 (no result: ALR H2O2 inh) | APOBEC3G confirm 61.3 | UDG ctr A3G inactive
O=C(c1cc2ccccc2o1)N1CCN=C1SCc1cccc(F)c1	none
O=C1C(Cl)=C(NC(=O)c2ccccc2)C(=O)C(Cl)=C1NC(=O)c1ccccc1	A3G deaminase 86 (no result: ALR H2O2 inh) | APOBEC3G confirm 91
COC(=O)Nc1ccc(S(=O)(=O)N2CCCCC2C(=O)NCc2ccco2)cc1 (stereo not given)	A3G deaminase 63 | APOBEC3G confirm inactive
COc1ccc(/C=C/C(=O)ONC2=NCCCCC2)cc1OC	none
CC1CN(S(=O)(=O)c2cccc(C(=O)Nc3cc(Cl)ccc3N3CCOCC3)c2)CC(C)O1 (stereo not given)	none (no result: PfM18AAP inh)
Cc1cccc(-c2n[nH]c(=S)n2/N=C/c2ccco2)c1	A3G deaminase 47.0 | APOBEC3G confirm 79.1 | UDG ctr A3G inactive
COC(=O)c1sc(NC(=O)c2cc(-c3ccccc3)nc3ccccc23)c(C#N)c1C	A3G deaminase 64, PfM18AAP inh 45 | APOBEC3G confirm 58 | UDG ctr A3G inactive
Cc1nn(-c2ccccc2)c(C)c1/C=N/n1c(-c2ccncc2)n[nH]c1=S	A3G deaminase 41.7 (no result: ALR H2O2 inh) | APOBEC3G confirm 76.6 | UDG ctr A3G inactive
O=C(/C=C/c1cc[n+](CC(=O)c2ccc3cccc4c3c2CC4)cc1)c1ccc2cccc3c2c1CC3	A3G deaminase 54 (no result: ALR H2O2 inh) | APOBEC3G confirm 55
Cc1ccc(-c2n[nH]c(=S)n2/N=C\c2ccco2)cc1	A3G deaminase 42.4 | APOBEC3G confirm 75.6 | UDG ctr A3G inactive
C(=N\NC1=Nc2cccc3cccc1c23)/c1ccccc1	A3G deaminase 40.5 | APOBEC3G confirm inactive
Oc1cc2c(cc1O)C1c3ccc(O)c(O)c3OCC1(O)C2 (stereo not given)	ALR H2O2 inh 100, A3G deaminase 61, PfM18AAP inh 80 | APOBEC3G confirm 69
Cc1ccc(NC(=O)C2CCN(c3nc(C)cc(C)n3)CC2)cc1	A3G deaminase 47.6 | APOBEC3G confirm inactive | UDG ctr A3G inactive
Cc1cc(C(=O)O)ccc1-n1c(C)cc(C=C2C(=O)c3ccccc3C2=O)c1C	A3G deaminase 51.1 | APOBEC3G confirm inactive
COCCNC(=O)c1onc(CSc2ccccc2)c1C(=O)NCCOC	none (no result: PfM18AAP inh)
COc1ccc(-c2csc(NC(C)=O)n2)cc1OC	none
CCCCn1c(-c2ccco2)n[nH]c1=S	ALR H2O2 inh 97.6, A3G deaminase 63.1 | APOBEC3G confirm 65.6 | UDG ctr A3G inactive
NC(=O)c1ccsc1NC(=O)COC(=O)COc1ccccc1[N+](=O)[O-]	none (no result: PfM18AAP inh)
N#Cc1c(Nc2ccccc2)sc(C(=O)c2ccccc2)c1N	none
CCn1c(=O)c2c3c(sc2n2c(=S)[nH]nc12)CCC3	ALR H2O2 inh 86.8, A3G deaminase 59.1 | APOBEC3G confirm 88.0 | UDG ctr A3G inactive
CCOc1ccccc1N(C(=O)c1snc(C(N)=O)c1N)C(C(=O)NC1CCCC1)c1ccco1 (stereo not given)	none
CCOC(=O)c1sc(N/N=C/c2ccccc2)nc1C	A3G deaminase 53 (no result: ALR H2O2 inh) | APOBEC3G confirm 64 | UDG ctr A3G inactive
Cc1[nH]c2ccccc2c1SCC(=O)O	none
CCCn1nnnc1NCc1cccc(OC)c1OC	none
COc1ccc2nc(NC(=S)N(C)C)sc2c1	A3G deaminase 61 | APOBEC3G confirm 69 | UDG ctr A3G inactive
COc1cc2[nH]c(=O)n(CCC(=O)N3CCN(Cc4ccc5c(c4)OCO5)CC3)c(=O)c2cc1OC	none (no result: ALR H2O2 inh)
CCc1c(C)sc(NC(=O)Cn2nc(C)c([N+](=O)[O-])c2C)c1C(N)=O	A3G deaminase 52.3 | APOBEC3G confirm 24.2 | UDG ctr A3G inactive
CCC1=NNc2cccc3c(OC)ccc1c23	Yeast superoxide 55, A3G deaminase 60 (no result: CendR NRP1 mod) | APOBEC3G confirm 73
O=C(COc1ccc2ccccc2c1)NC1CC1	none
O=S(=O)(c1ccc(Nc2ccc3c(c2)OCO3)nc1)N1CCOCC1	A3G deaminase 44 | APOBEC3G confirm inactive
Cc1cc(/C=C\c2ccc3cc(N(C)C)ccc3[n+]2C)c(C)n1-c1ccccc1	none (no result: PfM18AAP inh)
CCOC(=O)C1=C(C)N(c2ccc(C)cc2)C(=O)/C1=C\c1ccc(O)c(OC)c1	A3G deaminase 77 | APOBEC3G confirm inactive
CC(=O)OCC(=O)[C@@]1(O)CC[C@H]2[C@@H]3C[C@H](C)C4=CC(=O)C=C[C@]4(C)[C@H]3[C@@H](O)C[C@@]21C	none
Cc1cc(NC(=O)CN(C)CC(=O)Nc2ccc(Cl)c(C(F)(F)F)c2)no1	none (no result: ALR H2O2 inh, PfM18AAP inh)
Cc1cc(C)cc(N2CC(O)Cn3c2nc2c3c(=O)[nH]c(=O)n2C)c1 (stereo not given)	none
Cc1ccc(C(=O)N2CCCC(Nc3ccc(F)c(F)c3)C2)cn1 (stereo not given)	none
CC(C)Cn1c(-c2ccc(F)cc2)n[nH]c1=S	A3G deaminase 40.8 | APOBEC3G confirm 81.7 | UDG ctr A3G inactive

Assay outcomes as filed in PubChem.
